Source: PubChem BioAssay
An excerpt weighted towards active compounds, which were near 2.7% of everything screened.
SENP8 block-1 = blocks the human protease SENP8 | purified SENP8, Z-RLRGG-aminoluciferin cleavage, luminescence | 330,000 compounds, 1.2% hits | AID 2540 | inhibition, % at 10 µM; in the data active = inhibition above about 50%
Target sequence (Q96LD8 whole entry, looked up): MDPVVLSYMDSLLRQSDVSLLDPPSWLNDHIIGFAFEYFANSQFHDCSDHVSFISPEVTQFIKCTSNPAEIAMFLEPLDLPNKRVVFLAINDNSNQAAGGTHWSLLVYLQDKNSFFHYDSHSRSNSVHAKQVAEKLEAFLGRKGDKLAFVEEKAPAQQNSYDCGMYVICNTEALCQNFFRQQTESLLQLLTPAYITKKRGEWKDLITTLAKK
HSP90 refold inh = blocks HSP90-mediated luciferase refolding in reticulocyte lysate. AID 1789. 290,000 compounds, 0.91% hits. Rabbit reticulocyte lysate, luciferase refolding luminescence, 3 h. inhibition, % at 5.6 µM;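 active = inhibition above the screen-wide mean plus 3 SD, computed separately per campaign, cut at about 16% in these data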;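 note: inhibitors lower the luminescence because luciferase stays unfolded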
SENP7 inh = inhibitors of human SENP7 protease; 330,000 compounds, 1.5% hits; inhibition, % at 5 µM; recombinant SENP7, Z-RLRGG-aminoluciferin luminescence, 40 min; Q9BQF6;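 active = inhibition above about 50% at the single test dose, limit read from the data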
SENP6 block = SENP6 protease inhibition | Q9GZR1 | Recombinant SENP6 catalytic domain, aminoluciferin luminescence | inhibition, % at 10 µM | 330,000 compounds, 1.8% hits;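 active = inhibition above about 50% at the single tested dose, limit read from the data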
Target sequence (Q9GZR1 628-1112 limits assumed): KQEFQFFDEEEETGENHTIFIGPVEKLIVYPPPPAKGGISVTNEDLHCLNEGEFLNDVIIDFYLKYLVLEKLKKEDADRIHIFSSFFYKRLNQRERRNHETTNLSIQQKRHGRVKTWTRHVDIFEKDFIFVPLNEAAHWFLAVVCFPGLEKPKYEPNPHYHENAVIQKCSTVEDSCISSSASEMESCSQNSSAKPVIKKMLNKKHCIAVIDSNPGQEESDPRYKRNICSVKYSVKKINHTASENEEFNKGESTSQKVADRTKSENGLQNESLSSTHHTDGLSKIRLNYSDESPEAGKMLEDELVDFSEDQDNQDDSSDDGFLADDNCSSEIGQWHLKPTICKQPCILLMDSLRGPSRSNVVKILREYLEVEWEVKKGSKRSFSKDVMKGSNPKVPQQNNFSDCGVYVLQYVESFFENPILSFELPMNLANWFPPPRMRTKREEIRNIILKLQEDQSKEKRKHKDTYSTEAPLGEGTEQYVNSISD
SENP8 block-2 = blocks human SENP8 cleavage of Nedd8 substrate | Q96LD8 | recombinant SENP8, Nedd8 substrate fluorescence | inhibition, % at 20 µM | 360,000 compounds, 0.64% hits; in the data active = inhibition mostly above about 40%, no sharp cut-off; inactive = mostly below about 27%
SENP8 conf = confirmation of human SENP8 protease inhibitors; 6,200 compounds, 40% hits; shares compounds with SENP7 inh; inhibition, % at 12.5 µM; Recombinant SENP8, Z-RLRGG-aminoluciferin luminescence, 60 min;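 active = mean inhibition across replicates above about 50%, limit read from the data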
SENP6 confirm = human SENP6 inhibition, confirmed; shares compounds with SENP7 inh; recombinant SENP6, Z-RLRGG-aminoluciferin luminescence; inhibition, % at 12.5 µM; 6,200 compounds, 58% hits; AID 488915
SENP7 conf = human SENP7 inhibition, confirmed | shares compounds with SENP7 inh | recombinant SENP7, Z-RLRGG-aminoluciferin luminescence, 40 min | inhibition, % at 12.5 µM | 6,200 compounds, 69% hits | AID 488917
Casp3 SENP sel = inhibits human caspase-3 in SENP selectivity test | shares compounds with SENP7 inh | purified caspase-3, Z-DEVD-aminoluciferin luminescence, 60 min | inhibition, % at 12.5 µM | 6,200 compounds, 60% hits;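 active = mean inhibition above about 50%, limit read from the data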
SENP luc ctr = luminescence interference (SENP counter-screen); shares compounds with SENP7 inh; inhibition, % at 12.5 µM; Pre-incubated SENP8/Z-RLRGG-aminoluciferin, luciferase luminescence interference; AID 488919; 6,200 compounds, 39% hits;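 active = mean inhibition above about 50% when retested at one dose, limit read from the data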
Large screens that a line does not name were inactive (follow-up assays come after a bar, where shown).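 Rule for the calls, unless noted: active = mean inhibition above about 50% in the one-dose retest (limit read from the data); inactive = the rest.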

CC(c1ccco1)N(C(=O)Nc1ccc(Cl)cc1)c1ccccn1 (stereo not drawn)	none
CCCc1cc(C(=O)Nc2cccc([N+](=O)[O-])c2)cs1	SENP8 block-1 59, SENP7 inh 72, SENP6 block 87 | SENP8 conf inactive | SENP6 confirm 73 | SENP7 conf 92 | Casp3 SENP sel inactive | SENP luc ctr 56
CCOC(=O)c1ccc(NC(=O)/C=C/c2cccs2)cc1	SENP8 block-1 62.4, SENP7 inh 78.9, SENP6 block 80.8 | SENP8 conf 53.1 | SENP6 confirm 53.3 | SENP7 conf 83.6 | Casp3 SENP sel inactive | SENP luc ctr inactive
CCCc1cc(C(=O)Nc2cc(C)ccc2O)no1	SENP8 block-1 66.7, SENP6 block 60.8 | SENP8 conf inactive | SENP6 confirm 56.2 | SENP7 conf 87.4 | Casp3 SENP sel 72.4 | SENP luc ctr inactive
O=C1[C@@H]2CSCN2C(=O)CN1Cc1cccc(C(F)(F)F)c1	none
COc1cccc(/C=C/C(=O)c2ccc3c(c2)OCO3)c1OC	none (no result: HSP90 refold inh)
CCCCNc1c(-c2ccc(SC(C)CC)cc2)nc2ccccn12 (stereo not drawn)	SENP8 block-1 74, SENP7 inh 83, SENP6 block 97 (no result: HSP90 refold inh) | SENP8 conf 73 | SENP6 confirm 64 | SENP7 conf 94 | Casp3 SENP sel 82 | SENP luc ctr 83
COc1ccc(-c2cc3cccc(OC)c3oc2=O)cc1	SENP8 block-1 80, SENP7 inh 87, SENP6 block 81 | SENP8 conf 89 | SENP6 confirm 90 | SENP7 conf 99 | Casp3 SENP sel 88 | SENP luc ctr 76
COC(=O)/C=C/C(=O)Nc1ccc(O)c(Cl)c1	none
Cc1nc(SCC(=O)N2c3ccccc3NC(=O)CC2C)c2c(C)c(C)sc2n1 (stereo not drawn)	none (no result: HSP90 refold inh)
CCOC(=O)c1c(C)nc2c3ccccc3ccn12	SENP8 block-1 53, SENP7 inh 78, SENP6 block 74 | SENP8 conf 63 | SENP6 confirm 60 | SENP7 conf 89 | Casp3 SENP sel 74 | SENP luc ctr 65
CN(C(=O)COC(=O)c1cccnc1Nc1ccccc1F)C1CCS(=O)(=O)C1 (stereo not drawn)	SENP7 inh 56, SENP6 block 58 | SENP8 conf inactive | SENP6 confirm inactive | SENP7 conf 74 | Casp3 SENP sel 75 | SENP luc ctr 53
O=C(N/N=C/c1ccc(OC(=O)c2ccccc2Br)cc1)c1ccccn1	SENP7 inh 71 | SENP8 conf inactive | SENP6 confirm inactive | SENP7 conf inactive | Casp3 SENP sel inactive | SENP luc ctr inactive
O=C(O)c1ccc(N/N=C/c2cc3c(cc2[N+](=O)[O-])OCO3)cc1	none
O=C1/C(=C2/NCCN2C2CC(=O)N(c3ccccc3)C2=O)CC/C1=C\c1ccccc1 (stereo not drawn)	none
O=C(Nc1ccncc1)c1ccc2c(c1)OCCO2	none
O=c1cc(-c2ccccc2)oc2ccc(O)cc12	SENP7 inh 56, SENP6 block 66 | SENP8 conf 54 | SENP6 confirm 51 | SENP7 conf 82 | Casp3 SENP sel 66 | SENP luc ctr 71
COc1ccc(NC(=O)c2cccc(Oc3ccccc3)c2)cn1	SENP7 inh 62, SENP6 block 72 | SENP8 conf 52 | SENP6 confirm 52 | SENP7 conf 83 | Casp3 SENP sel inactive | SENP luc ctr inactive
COc1ccc2c(c1)C1OCCC1C(c1ccco1)N2 (stereo not drawn)	SENP8 block-1 55.6 (no result: HSP90 refold inh) | SENP8 conf 64.5 | SENP6 confirm 64.4 | SENP7 conf 91.2 | Casp3 SENP sel 88.5 | SENP luc ctr 74.9
CCN(CC)C(=O)Oc1ccc2c(=O)c(-c3ccccc3)coc2c1	SENP8 block-1 54, SENP7 inh 71, SENP6 block 81 | SENP8 conf inactive | SENP6 confirm inactive | SENP7 conf 54 | Casp3 SENP sel 57 | SENP luc ctr inactive
CS(=O)(=O)N1CCN(C(=O)c2cc(-c3cccnc3)nc3ccc(Br)cc23)CC1	none
O=C(Nc1cccnc1)c1ccccc1Oc1ccccc1	none
C#CCN(C[C@@H]1[C@@H](OC(=O)NCc2ccco2)[C@@H](OC(=O)NCc2ccco2)Cn2c(=O)ccc(=O)n21)S(=O)(=O)c1ccc(C)cc1	none (no result: SENP8 block-1, HSP90 refold inh, SENP7 inh, SENP6 block)
CCc1ccc(-c2ccc(C(=O)O)cc2)nc1	SENP7 inh 65.3 | SENP8 conf 76.1 | SENP6 confirm 74.0 | SENP7 conf 93.7 | Casp3 SENP sel 90.7 | SENP luc ctr 75.2
Cc1[nH]c2ccccc2c1N=Nc1ccccc1F	none
Cc1cn([C@H]2C[C@H](O)[C@@H](CNCc3cc(Cl)ccc3OCc3ccc(Cl)cc3)O2)c(=O)[nH]c1=O	none (no result: SENP8 block-1, HSP90 refold inh, SENP7 inh, SENP6 block)
COc1cc(/C=C/c2noc(-c3ccccc3O)n2)ccc1OC(C)=O	none
CC(=O)NC(c1cccs1)c1cc(F)c2cccnc2c1O (stereo not drawn)	none (no result: HSP90 refold inh)
COc1ccc(-c2nnc(-c3ccccc3O)o2)cc1	SENP8 block-1 84, SENP7 inh 93, SENP6 block 80 | SENP8 conf 51 | SENP6 confirm inactive | SENP7 conf 67 | Casp3 SENP sel 56 | SENP luc ctr inactive
Cc1ccc(-n2nc(C)c3c(C(=O)OCC(=O)N(C)C4CCS(=O)(=O)C4)cc(-c4ccccc4)nc32)cc1 (stereo not drawn)	none
Brc1ccc(-c2noc(-c3ccccn3)n2)o1	SENP8 block-1 86, SENP7 inh 91, SENP6 block 85 | SENP8 conf inactive | SENP6 confirm 86 | SENP7 conf 99 | Casp3 SENP sel 93 | SENP luc ctr inactive
O=c1[nH]c(N/N=C\c2ccc3c(c2)OCO3)nc2ccccc12	SENP6 block 56 | SENP8 conf inactive | SENP6 confirm inactive | SENP7 conf inactive | Casp3 SENP sel 60 | SENP luc ctr inactive
COc1ccc(-n2cnnc2SCC(=O)Nc2ccc(N3CCOCC3)cc2)cc1	none
O=C(Nc1cccc(Cl)c1)c1ccc2c(c1)OCCO2	SENP8 block-1 92, SENP7 inh 95, SENP6 block 91 | SENP8 conf inactive | SENP6 confirm 93 | SENP7 conf 101 | Casp3 SENP sel 89 | SENP luc ctr 94
CN=C1S/C(=C\c2ccc(N3CCCC3)c(F)c2)C(=O)N1C	SENP7 inh 71, SENP6 block 73 | SENP8 conf inactive | SENP6 confirm inactive | SENP7 conf inactive | Casp3 SENP sel inactive | SENP luc ctr inactive
O=C(O)C(=O)Nc1nc(-c2ccc3c(c2)OCCO3)cs1	SENP6 block 73 | SENP8 conf 67 | SENP6 confirm 66 | SENP7 conf 89 | Casp3 SENP sel 88 | SENP luc ctr 76
CN=c1scc(-c2ccccc2F)n1/N=C/c1ccc[nH]1	SENP8 block-1 90.8, HSP90 refold inh 85.4 | SENP8 conf 98.2 | SENP6 confirm 99.5 | SENP7 conf 102.6 | Casp3 SENP sel 96.0 | SENP luc ctr 97.4
